Measured values published in paper PMC10668032, “Altered binding affinity of SIX1-Q177R correlates with enhanced WNT5A and WNT pathway effector expression in Wilms tumor”.
Over roughly 33,000 sequences, “e-score” has its median near -0.05; the highest 2% begin near 0.38. The list comes from a sample in which the highest values are over-represented; it also holds similar and randomly drawn sequences.

molecular target: T1, SIX1-Q177R homeodomain (human, UniProt Q15475 108-198, Q177R); assay: universal protein binding microarray; Universal all-10-mer PBM (8x60K, AMADID 030236), 300 nM GST-tagged protein, Alexa Fluor 488 anti-GST; buffer, salt, pH and temperature not stated (as in Berger); high values mean tight binding; settings: protein: ivt; tags: N-terminal GST; dsDNA, one strand shown
T1 sequence: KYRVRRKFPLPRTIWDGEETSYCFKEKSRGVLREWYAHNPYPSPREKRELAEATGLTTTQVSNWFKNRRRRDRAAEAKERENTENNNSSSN
Outline: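 Homeodomains fused to GST were made by in vitro transcription/translation and measured by anti-GST western blot with a recombinant GST standard curve. At 300 nM final concentration, they were applied in duplicate to universal 'all 10-mer' protein binding microarrays (8×60K format).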

Sequence	binding signal [E-score]
AGTGTGAG	0.208 ± 0.00245
CCGTGCTC	0.226 ± 0.0264
AACACACT	0.276 ± 0.0133
GCCACACC	0.367 ± 0.0389
CCCGAGAC	0.204 ± 0.023
ACACTCCA	0.373 ± 0.0149
GGTGCTAC	0.183 ± 0.00715
ATACCACG	0.216 ± 0.0275
GATACTCC	0.223 ± 0.00252
CGCGTCAG	0.154 ± 0.00463
AAAGGGGT	0.162 ± 0.0302
GGGTGCGA	0.181 ± 0.00744
GATACACA	0.191 ± 0.024
GGGTGTAA	0.478 ± 0.01
CCCGTCTC	0.239 ± 0.00285
GTTACACA	0.267 ± 0.0166
ACACGTAG	0.325 ± 0.012
ACGCCCAG	0.1915 ± 0.000269
AAAGTGTT	0.285 ± 0.0563
AAGGTATC	0.251 ± 0.0701
CTCAGCAC	0.185 ± 0.0185
CACGAAGA	0.183 ± 0.0282
ATACCGTG	0.301 ± 0.0379

Sequence	binding signal [E-score]
CACCCGGA	0.388 ± 0.0297
CACTTATG	0.161 ± 0.0539
CACGTTCA	0.158 ± 0.0324
CTGGTGCA	0.234 ± 0.0234
GGGGTACA	0.329 ± 0.00694
ACGTGTAC	0.387 ± 0.0177
CCCCATAG	0.209 ± 0.0311
GTGTTCCA	0.361 ± 0.00459
CCCCCCCC	0.188 ± 0.0377
GCGTACGC	0.235 ± 0.0141
CGTGTTGA	0.358 ± 0.0177
ACCCGCGA	0.239 ± 0.0203
TAGCTACA	0.209 ± 0.0332
CGGGGGTC	0.314 ± 0.0405
AGTGTCTC	0.329 ± 0.00361
ACCCCCTG	0.328 ± 0.0317
ATGAGGGG	0.195 ± 0.0319
GTACACAC	0.355 ± 0.0185
CACAGCTA	0.177 ± 0.0139
CACCAGCG	0.22 ± 0.0046
ACCCCTGA	0.2405 ± 0.00201
ACACGTGC	0.383 ± 0.0133
ACTAGGTG	0.218 ± 0.00902

Sequence	binding signal [E-score]
CACGCGTG	0.317 ± 0.0193
CCTTGACC	0.172 ± 0.00687
TATACCCA	0.192 ± 0.0317
ACACCCGT	0.4709 ± 0.00247
GAGTGTAC	0.419 ± 0.00767
GCGTGTCC	0.412 ± 0.0188
AATACCCC	0.185 ± 0.00616
AACGACAC	0.4466 ± 0.00332
ATATATAC	0.154 ± 0.00578
CACACGCG	0.296 ± 0.0321
AAAGAGTG	0.186 ± 0.0198
ACCCTGAG	0.245 ± 0.0251
CCACGGGG	0.194 ± 0.0115
CACTAGTC	0.208 ± 0.0318
GAGCACCA	0.243 ± 0.0142
GAGGGTTA	0.185 ± 0.00774
GGGGTAGA	0.194 ± 0.0142
GGGTTTCA	0.15 ± 0.00187
ACACTTAT	0.349 ± 0.02
TGTCAGAA	0.183 ± 0.0293
TCGTGTAA	0.434 ± 0.0291
ATACTCCG	0.195 ± 0.0283
ACCCTGTA	0.153 ± 0.0186

Sequence	binding signal [E-score]
AACGTGTG	0.154 ± 0.0123
ACCCCGAT	0.229 ± 0.00378
CCCGCACA	0.228 ± 0.0266
GCTATACC	0.169 ± 0.0037
GTGCACCA	0.246 ± 0.0146
CACACTCC	0.291 ± 0.0144
ACCGTGTA	0.4376 ± 0.00046
CACCCTGG	0.315 ± 0.016
ACACGATC	0.385 ± 0.00771
CACCGGGG	0.256 ± 0.0427
CGGGTACC	0.16 ± 0.0136
ACACAAAG	0.236 ± 0.0826
CACGCGAC	0.26 ± 0.00798
GATCACAC	0.324 ± 0.0116
ACACGCTG	0.389 ± 0.00589
CGTGTCGA	0.404 ± 0.0138
GGATACTA	0.152 ± 0.0189
CTTAGGGA	0.151 ± 0.0622
GGTCCGTA	0.189 ± 0.0444
CCGGACAC	0.427 ± 0.0142
CCGTGTAG	0.4463 ± 0.00194
CACCTCAG	0.26 ± 0.0094
TCACCCCA	0.184 ± 0.0578

Sequence	binding signal [E-score]
GGGGGTTA	0.293 ± 0.0288
ATAACCCC	0.266 ± 0.0237
CGCAACAC	0.366 ± 0.00704
CCCCAAGA	0.156 ± 0.0279
GTGTACAC	0.4741 ± 0.00152
TGTCATAA	0.1985 ± 0.00132
CTGTGTAC	0.229 ± 0.0232
CCTGAACA	0.254 ± 0.00385
GTTCCGTA	0.188 ± 0.0176
ACCGCCCC	0.157 ± 0.0585
CTTTACAC	0.431 ± 0.0203
CGGGTGTA	0.47551 ± 0.00024
CACCCCCG	0.325 ± 0.0496
GGAGTACA	0.246 ± 0.013
CCCATGGA	0.189 ± 0.033
AGACACTA	0.343 ± 0.00686
CGCCGTAC	0.178 ± 0.00701
ATGGAGTC	0.232 ± 0.0246
ACACCAAG	0.455 ± 0.0109
CCCGCCGC	0.184 ± 0.0289
CACACACA	0.184 ± 0.063
